# A number with no mark means an inactive call. Calls of active or inactive are those of the source. Calls come from the whole dose curve.
# Target: Estrogen receptor (Homo sapiens) (UniProt P03372)
# Assay: qHTS assay to identify small molecule agonists of the estrogen receptor alpha (ER-alpha) signaling pathway in the presence of an antagonist (AID 1259383); note: top concentration of the series differs between compounds; nearly all actives have a fitted effect of over 15% in size
# Details: VM7Luc4E2 cells, ERE-luciferase, +ICI-182,780, 22 h; series mostly up to 92.4 µM; activation: at the top concentration
# Outline: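 Quantitative HTS confirmation: compounds titrated at 15 concentrations onto estrogen-deprived VM7Luc4E2 cells carrying a four-ERE luciferase construct, with ICI-182,780 present at 10.0nM final. Signal is luminescence after 22hr exposure.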
# % is set by controls: 0 for no effect and ±100 for the full control effect.
# Estrogen receptor (Homo sapiens), sequence (P03372 whole entry, looked up): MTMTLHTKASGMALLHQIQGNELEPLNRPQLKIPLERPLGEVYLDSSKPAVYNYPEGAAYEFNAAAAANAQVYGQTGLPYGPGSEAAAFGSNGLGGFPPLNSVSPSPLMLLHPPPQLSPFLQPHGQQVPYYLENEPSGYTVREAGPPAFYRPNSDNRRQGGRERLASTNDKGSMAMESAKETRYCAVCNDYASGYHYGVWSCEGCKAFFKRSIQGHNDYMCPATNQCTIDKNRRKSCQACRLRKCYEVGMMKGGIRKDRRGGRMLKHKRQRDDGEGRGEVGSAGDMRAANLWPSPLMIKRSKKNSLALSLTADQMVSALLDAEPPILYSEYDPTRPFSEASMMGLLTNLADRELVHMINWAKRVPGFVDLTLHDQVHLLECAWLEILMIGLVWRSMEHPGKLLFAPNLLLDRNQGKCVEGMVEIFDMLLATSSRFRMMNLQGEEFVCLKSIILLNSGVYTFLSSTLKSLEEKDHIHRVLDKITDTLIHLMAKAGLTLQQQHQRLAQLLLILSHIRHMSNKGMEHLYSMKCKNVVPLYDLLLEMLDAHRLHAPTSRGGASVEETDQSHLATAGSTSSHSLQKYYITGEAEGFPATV
Compound,activation,Potency
CC#C[C@]1(O)CC[C@H]2[C@@H]3C[C@H](C)C4=CC(=O)CC[C@]4(C)[C@H]3CC[C@@]21C,1.18% [at 42.5 µM],
N#CCCl,1.59%,
N#Cc1c[nH]cc1-c1cccc2c1OC(F)(F)O2,-2.58%,
COP(=O)(OC)O/C(=C\Cl)c1cc(Cl)c(Cl)cc1Cl,1.51%,
O=S1OCC2C(CO1)C1(Cl)C(Cl)=C(Cl)C2(Cl)C1(Cl)Cl (stereo not given),,inactive
ClC1(Cl)C2(Cl)C3(Cl)C4(Cl)C(Cl)(Cl)C5(Cl)C3(Cl)C1(Cl)C5(Cl)C24Cl (stereo not given),-1.28%,
CCO/N=C(\CC)C1=C(O)CC(c2c(C)cc(C)cc2C)CC1=O (stereo not given),2.34%,
O=S1(=O)OCC2C(CO1)C1(Cl)C(Cl)=C(Cl)C2(Cl)C1(Cl)Cl (stereo not given),-3.05%,
c1ccc(N=NNc2ccccc2)cc1,3.67%,
CSC(C)(C)/C=N/O,0.584%,
